Values without a mark were called inactive. Records with an inconclusive call do not appear. Entries that show only a call come without a potency. Active and inactive are the calls of the source. Unless noted, calls follow the shape of the dose curve; as a rule, active = well fitted curve in the direction sought with a large enough effect; inconclusive = small, poorly fitted or top-dose-only effect, or another doubt; inactive = no such curve, though single readings can be large; an effect the other way counts as inactive or inconclusive.
Tests used:
[1] = target: Luciferin 4-monooxygenase (Photinus pyralis) (UniProt P08659); experiment: Biochemical firefly luciferase enzyme assay for NPC (AID 624030);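 also: purified P. pyralis luciferase at 10 nM with luciferin and ATP substrate; nearly all actives have a fitted effect of over 70% in size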
Chain of Luciferin 4-monooxygenase (Photinus pyralis) (P08659 whole entry, looked up): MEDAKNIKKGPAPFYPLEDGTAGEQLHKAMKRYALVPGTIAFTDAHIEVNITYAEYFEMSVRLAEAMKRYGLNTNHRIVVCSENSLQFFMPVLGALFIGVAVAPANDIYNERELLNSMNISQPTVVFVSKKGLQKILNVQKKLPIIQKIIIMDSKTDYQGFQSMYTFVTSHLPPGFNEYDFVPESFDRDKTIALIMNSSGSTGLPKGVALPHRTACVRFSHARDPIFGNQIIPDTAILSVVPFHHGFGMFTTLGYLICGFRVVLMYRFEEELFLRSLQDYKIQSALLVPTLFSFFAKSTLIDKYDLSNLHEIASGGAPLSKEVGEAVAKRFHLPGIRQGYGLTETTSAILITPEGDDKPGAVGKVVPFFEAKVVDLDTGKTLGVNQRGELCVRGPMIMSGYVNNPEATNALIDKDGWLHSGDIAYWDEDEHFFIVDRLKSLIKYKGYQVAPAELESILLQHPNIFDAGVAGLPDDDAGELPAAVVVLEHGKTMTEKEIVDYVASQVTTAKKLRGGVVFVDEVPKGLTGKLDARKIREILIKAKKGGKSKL
Procedure, shortened: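 Counter-screen for direct inhibition of the luciferase enzyme by approved-drug library compounds, run at 10 nM enzyme in 50 mM Tris acetate (final). Luminescence was read within 5 min of enzyme-buffer addition and normalized to PTC124 versus DMSO (0%).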

CP315 = experiment: qHTS profiling for inhibitors of Plasmodium falciparum proliferation (AID 504749); also: nearly all actives have a fitted effect of over 60% in size; also: potency is read from the fitted curve at half-maximal effect; conditions: P. falciparum in erythrocytes, SYBR Green DNA, 72 h; series mostly up to 28.7 µM
Procedure, shortened: (§1)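 Fluorescence of SYBR Green-bound parasite DNA, read at 485/535 nm, served as the growth measure. Infected erythrocytes were cultured with compound 72 h; artemisinin (0.29 uM) and DMSO wells defined the normalization range.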

ICS = experiment: as above; conditions: P. falciparum in erythrocytes, SYBR Green DNA, 72 h; series mostly up to 28.7 µM
Procedure, shortened: as §1

JCK = experiment: as above; conditions: P. falciparum in erythrocytes, SYBR Green DNA, 72 h; series mostly up to 28.7 µM
Procedure, shortened: as §1

[2] = as above; conditions: P. falciparum in erythrocytes, SYBR Green DNA, 72 h, at 12.8 µM (top of the series)
Procedure, shortened: as §1

[3] = target: DNA repair nuclease/redox regulator APEX1 (Homo sapiens) (UniProt P27695); experiment: qHTS Validation Assay for Inhibitors of the Human Apurinic/apyrimidinic Endonuclease 1 (APE1) (AID 1705;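 also: TAMRA fluorescence gain over two minutes as APE1 cuts a quenched THF abasic duplex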)
Chain of DNA repair nuclease/redox regulator APEX1 (Homo sapiens) (P27695 whole entry, looked up): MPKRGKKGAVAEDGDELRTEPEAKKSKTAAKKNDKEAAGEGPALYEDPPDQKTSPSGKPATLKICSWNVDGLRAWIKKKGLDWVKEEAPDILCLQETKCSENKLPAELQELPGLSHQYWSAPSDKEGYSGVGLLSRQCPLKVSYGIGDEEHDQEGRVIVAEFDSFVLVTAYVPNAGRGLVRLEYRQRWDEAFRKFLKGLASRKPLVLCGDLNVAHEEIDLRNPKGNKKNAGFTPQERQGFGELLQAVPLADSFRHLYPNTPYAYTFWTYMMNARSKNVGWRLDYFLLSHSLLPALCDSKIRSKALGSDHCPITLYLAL
Procedure, shortened: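 Fluorogenic double-stranded THF abasic-site substrate (5'-TAMRA/3'-BHQ-2), 50 nM final. Enzyme preincubated with compound 15 min at room temperature, then substrate added. Kinetic fluorescence (ex 525/em 598 nm) read three times at 60 s intervals; activity taken as third-minus-first read difference.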

[4] = Counterscreen for APE1 Inhibitors: Fluorescent Dye Displacement Validation Assay (AID 1707)
Procedure, shortened: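 Signal: ThO fluorescence (ex 480 nm/em 540 nm) on binding 50 nM dsDNA; displacement by test compound reduces it. Conditions: 250 nM dye, 50 mM Tris-HCl pH7.5, 2 mM MgCl2, 50mM NaCl, 0.01% Tween-20.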

[5] = qHTS for differential inhibitors of proliferation of Plasmodium falciparum line 7G8 (AID 1815);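 also: parasite growth measured after three days of incubation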; also: potency is read from the fitted curve at half-maximal effect
[6] = qHTS for differential inhibitors of proliferation of Plasmodium falciparum line W2 (AID 1883); conditions: Potency: Plasmodium falciparum W2 proliferation inhibition;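 also: parasites grown with compound for 72 h before lysis and staining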; also: potency is read from the fitted curve at half-maximal effect
[7] = target: ATP-dependent DNA helicase Q1 (Homo sapiens) (UniProt P46063); experiment: qHTS Validation Assay for Inhibitors of RecQ-Like Dna Helicase 1 (RECQ1) (AID 2353)
Chain of ATP-dependent DNA helicase Q1 (Homo sapiens) (P46063 whole entry, looked up): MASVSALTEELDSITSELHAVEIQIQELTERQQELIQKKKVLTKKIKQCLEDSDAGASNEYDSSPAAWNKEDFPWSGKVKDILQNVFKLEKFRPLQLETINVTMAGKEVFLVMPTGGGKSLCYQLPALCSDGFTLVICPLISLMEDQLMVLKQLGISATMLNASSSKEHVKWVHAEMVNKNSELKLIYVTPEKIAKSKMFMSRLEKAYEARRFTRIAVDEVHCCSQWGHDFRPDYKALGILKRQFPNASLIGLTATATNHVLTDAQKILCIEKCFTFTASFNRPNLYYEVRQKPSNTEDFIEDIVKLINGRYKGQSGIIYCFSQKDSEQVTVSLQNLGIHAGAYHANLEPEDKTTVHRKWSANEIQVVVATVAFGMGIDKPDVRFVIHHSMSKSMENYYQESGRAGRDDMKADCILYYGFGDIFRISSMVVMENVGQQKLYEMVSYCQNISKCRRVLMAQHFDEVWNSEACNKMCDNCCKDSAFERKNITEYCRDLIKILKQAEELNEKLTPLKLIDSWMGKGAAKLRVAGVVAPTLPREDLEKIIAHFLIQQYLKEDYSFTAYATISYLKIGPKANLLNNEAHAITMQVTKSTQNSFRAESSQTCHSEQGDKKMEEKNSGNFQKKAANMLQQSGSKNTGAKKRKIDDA
Procedure, shortened: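 RECQ1T1 50 nM; forked duplex (20 bp + 30-nt ss tails) 200 nM, ATP 2 mM final; pH 8.0, 2 mM MgCl2, 2.5 ug/ml poly(dI-dC); 15 min compound preincubation; discontinuous kinetic read over 2 h at RT.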

[8] = target: Transient receptor potential cation channel subfamily V member 1 (Homo sapiens) (UniProt Q8NER1); experiment: HTS Assay for Compounds that Act as Enhancers of the Vanilloid Receptor 1 (AID 488979)
Chain of Transient receptor potential cation channel subfamily V member 1 (Homo sapiens) (Q8NER1 whole entry, looked up): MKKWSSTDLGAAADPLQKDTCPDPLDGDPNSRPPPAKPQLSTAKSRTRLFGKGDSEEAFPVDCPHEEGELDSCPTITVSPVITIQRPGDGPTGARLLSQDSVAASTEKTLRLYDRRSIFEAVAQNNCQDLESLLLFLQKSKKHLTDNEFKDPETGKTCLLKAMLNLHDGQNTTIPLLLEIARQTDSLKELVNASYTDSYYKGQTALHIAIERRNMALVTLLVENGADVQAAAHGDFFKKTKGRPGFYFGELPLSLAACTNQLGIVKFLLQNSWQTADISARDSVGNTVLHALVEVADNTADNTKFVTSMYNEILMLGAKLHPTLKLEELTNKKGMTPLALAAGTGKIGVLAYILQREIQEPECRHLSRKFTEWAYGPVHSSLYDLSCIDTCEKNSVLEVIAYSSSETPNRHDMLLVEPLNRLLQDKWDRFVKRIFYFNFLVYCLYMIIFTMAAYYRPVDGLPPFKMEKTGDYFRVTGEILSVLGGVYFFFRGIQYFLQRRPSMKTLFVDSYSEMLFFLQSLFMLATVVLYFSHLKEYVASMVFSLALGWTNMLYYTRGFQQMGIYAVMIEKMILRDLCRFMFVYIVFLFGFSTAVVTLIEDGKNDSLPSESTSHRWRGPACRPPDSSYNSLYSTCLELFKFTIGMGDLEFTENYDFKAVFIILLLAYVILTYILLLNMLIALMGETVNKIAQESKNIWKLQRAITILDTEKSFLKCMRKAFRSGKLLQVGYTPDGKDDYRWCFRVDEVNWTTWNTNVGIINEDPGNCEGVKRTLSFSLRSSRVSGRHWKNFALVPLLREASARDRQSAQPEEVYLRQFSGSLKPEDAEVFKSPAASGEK
Procedure, shortened: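 TRPV1-expressing cells loaded with Fluo-8 calcium dye; compounds added and calcium influx read kinetically for 3 min (agonist phase), then capsaicin at EC20 added and read 2 min more for enhancement. Fluorescence ex 480/em 520 nm.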

[9] = target: Thyrotropin receptor (Homo sapiens) (UniProt P16473); experiment: qHTS Assay for Antagonists of the Thyroid Stimulating Hormone Receptor (AID 488980)
Chain of Thyrotropin receptor (Homo sapiens) (P16473 whole entry, looked up): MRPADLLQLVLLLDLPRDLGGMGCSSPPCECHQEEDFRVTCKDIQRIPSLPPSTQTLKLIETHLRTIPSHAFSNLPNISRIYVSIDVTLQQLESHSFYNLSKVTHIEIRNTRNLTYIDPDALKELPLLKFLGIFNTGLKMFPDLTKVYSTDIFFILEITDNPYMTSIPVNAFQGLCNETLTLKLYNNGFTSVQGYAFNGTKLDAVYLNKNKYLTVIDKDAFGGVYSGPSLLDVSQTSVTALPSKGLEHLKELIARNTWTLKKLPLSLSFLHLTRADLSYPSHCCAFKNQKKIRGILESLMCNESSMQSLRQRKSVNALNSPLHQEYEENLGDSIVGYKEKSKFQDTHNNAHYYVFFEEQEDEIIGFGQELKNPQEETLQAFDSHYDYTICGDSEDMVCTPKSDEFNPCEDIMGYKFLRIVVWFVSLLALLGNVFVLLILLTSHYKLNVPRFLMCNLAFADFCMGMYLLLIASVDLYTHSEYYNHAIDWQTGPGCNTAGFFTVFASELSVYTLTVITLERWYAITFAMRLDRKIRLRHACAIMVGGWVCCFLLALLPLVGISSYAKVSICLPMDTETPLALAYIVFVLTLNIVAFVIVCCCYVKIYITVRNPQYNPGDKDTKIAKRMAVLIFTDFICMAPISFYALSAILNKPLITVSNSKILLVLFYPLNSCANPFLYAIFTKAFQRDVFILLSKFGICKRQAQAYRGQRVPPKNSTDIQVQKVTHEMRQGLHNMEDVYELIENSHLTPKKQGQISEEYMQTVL
Procedure, shortened: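 TSHR-transfected HEK293 cells (2000/well) in HEPES-buffered HBSS with 70 uM RO 20-1724 were stimulated with 4 nM TSH (EC80, final) in the presence of compound. cAMP was measured by HTRF competition after lysis and 30 min at RT.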

[10] = target: Thyrotropin-releasing hormone receptor (Homo sapiens) (UniProt P34981); experiment: qHTS for Small Molecule Agonists and Allosteric Enhancers of Human TRH Receptor: Validation Screen for Agonists (AID 493127;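 active = calcium activation more than 3 SD above the typical response in the agonist read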;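 also: intracellular calcium rise by fluo-8 fluorescence before TRH EC20 addition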); conditions: TRH receptor agonist cell assay; at 2 µM; hits give high values
Chain of Thyrotropin-releasing hormone receptor (Homo sapiens) (P34981 whole entry, looked up): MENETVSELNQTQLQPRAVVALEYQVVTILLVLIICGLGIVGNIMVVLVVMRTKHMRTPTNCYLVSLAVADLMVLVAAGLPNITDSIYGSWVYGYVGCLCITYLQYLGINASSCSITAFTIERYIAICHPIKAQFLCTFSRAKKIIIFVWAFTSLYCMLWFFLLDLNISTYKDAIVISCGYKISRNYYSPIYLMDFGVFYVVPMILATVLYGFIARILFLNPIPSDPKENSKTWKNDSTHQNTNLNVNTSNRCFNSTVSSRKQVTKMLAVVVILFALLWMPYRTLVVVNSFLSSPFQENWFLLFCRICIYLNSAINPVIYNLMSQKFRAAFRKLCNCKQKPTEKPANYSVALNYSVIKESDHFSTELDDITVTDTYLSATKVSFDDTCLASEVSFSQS
Procedure, shortened: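 Kinetic fluorescence assay of agonist-induced calcium release: overnight-plated TRHR cells, room-temperature fluo-8 loading, baseline then compound addition with per-second reads.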

[11] = target: Galactokinase (Homo sapiens) (UniProt P51570); experiment: qHTS Validation Assay for Inhibitors of Human Galactokinase (GALK) (AID 493189)
Chain of Galactokinase (Homo sapiens) (P51570 whole entry, looked up): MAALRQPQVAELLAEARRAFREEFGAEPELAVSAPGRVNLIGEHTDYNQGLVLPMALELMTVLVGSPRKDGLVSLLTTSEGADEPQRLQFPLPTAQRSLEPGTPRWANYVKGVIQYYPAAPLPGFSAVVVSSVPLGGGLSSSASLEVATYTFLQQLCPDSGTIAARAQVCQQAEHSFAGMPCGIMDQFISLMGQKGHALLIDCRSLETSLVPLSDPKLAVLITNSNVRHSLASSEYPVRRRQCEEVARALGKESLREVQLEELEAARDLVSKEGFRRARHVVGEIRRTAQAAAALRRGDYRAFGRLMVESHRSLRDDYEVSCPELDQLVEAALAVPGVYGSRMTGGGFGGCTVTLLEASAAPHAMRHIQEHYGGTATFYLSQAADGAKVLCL
Procedure, shortened: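 GALK (5 nM) with 35 uM ATP and 100 uM galactose in HEPES pH 8.0 with MgCl2, NaCl, DTT and BSA. Reaction ran 1 h at room temperature. Residual ATP read by Kinase-Glo Plus luminescence.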

[12] = Validation screen for small molecules that induce DNA re-replication in SW480 colon adenocarcinoma cells (AID 504364)
Procedure, shortened: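 Hoechst-stained SW480 nuclei, imaged at 405 nm excitation after 48 hr compound exposure, were counted for elevated DNA content as the re-replication signal.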

[13] = Viability counterscreen for antagonist of constitutive androstane receptor (CAR) against the NCATS DSHEA and TCM libraries (AID 1794837);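 also: compound exposure lasted 24 h before viability reading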
Procedure, shortened: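 HepG2-CYP2B6-hCAR cells, 2,500/well, were exposed 24 hr at 37C to substances together with 48 uM CITCO (final). Viability was read as CellTiter-Fluor fluorescence (Ex/Em 405/540 nm) after 1 hr.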

[14] = Viability counterscreen for agonist of constitutive androstane receptor (CAR) against the NCATS DSHEA and TCM libraries (AID 1794838);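 also: HepG2 cells with CYP2B6 reporter and hCAR plus 0.75 µM PK11195 antagonist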
Procedure, shortened: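 HepG2-CYP2B6-hCAR cells (2,500/well) treated 24 h at 37C with compounds plus 0.75 uM PK11195; viability read by CellTiter-Fluor fluorescence, Ex/Em 405/540 nm.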

[15] = target: Nuclear receptor subfamily 1 group I member 3 (Homo sapiens) (UniProt Q14994); experiment: Primary qHTS for agonist of constitutive androstane receptor (CAR) against the NCATS DSHEA and TCM libraries (AID 1794839);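 also: HepG2 cells expressing human CAR with a CYP2B6 reporter plus PK11195 antagonist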
Chain of Nuclear receptor subfamily 1 group I member 3 (Homo sapiens) (Q14994 whole entry, looked up): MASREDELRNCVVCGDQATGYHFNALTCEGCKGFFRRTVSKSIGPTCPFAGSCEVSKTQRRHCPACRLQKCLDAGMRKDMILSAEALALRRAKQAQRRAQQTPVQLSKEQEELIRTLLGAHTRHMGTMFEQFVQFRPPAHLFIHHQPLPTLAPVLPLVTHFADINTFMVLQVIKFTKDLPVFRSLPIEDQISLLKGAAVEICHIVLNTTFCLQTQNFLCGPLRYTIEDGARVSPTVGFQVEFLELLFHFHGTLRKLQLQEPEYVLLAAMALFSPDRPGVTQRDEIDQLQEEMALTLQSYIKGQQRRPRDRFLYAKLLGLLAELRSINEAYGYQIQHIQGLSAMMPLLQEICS
Procedure, shortened: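 HepG2-CYP2B6-hCAR cells, 2,500/well, attached 5 h, then dosed with 0.75 µM PK11195 (final) for 24 h at 37 °C. Luciferase luminescence read (ONE-Glo); CellTiter-Fluor viability (Ex/Em 405/540 nm) in same wells; CITCO positive control.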

[16] = HepG2 viability counterscreen (readout 2: ATP content) against the NCATS DSHEA and TCM libraries (AID 1794840)
Procedure, shortened: (§2)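 HepG2 cells, 1,000/well, attached ~4 h, then exposed ~24 h at 37C to substances. Protease activity read by fluorescence of 25 uM GF-AFC (Ex/Em 380/510 nm) after 30 min; ATP then by CellTiter-Glo luminescence.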

[17] = HepG2 viability counterscreen (readout 1: protease activity) against the NCATS DSHEA and TCM libraries (AID 1794841);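 also: cells exposed to compounds for about 24 h before the protease read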
Procedure, shortened: as §2

CCOC(=O)C(CCc1ccccc1)NC1CCc2ccccc2N(CC(=O)O)C1=O (stereo not given)
Potency [1]: inactive
Potency (CP315): inactive
Potency (ICS): 6.31 µM (active)
Potency (JCK): inactive

C[C@@H](C(=O)O)c1ccc(-c2ccccc2)c(F)c1
Potency [1]: inactive
activity, negative = inhibition ([2]; parasite line A): 6.83%
activity, negative = inhibition ([2]; parasite line B): 6.59%
Potency (CP315): inactive
Potency (ICS): inactive
Potency (JCK): inactive

C[N+](C)(C)CCC(=O)c1cccc2ccccc12
Potency [3]: inactive
Potency [4]: inactive
Potency [5]: inactive
Potency [6]: inactive
Potency [7]: inactive
outcome [8]: inactive
outcome [9]: inactive
activation [10]: 3.69%
outcome [11]: inactive
outcome [12]: inactive

CCCCC[C@H](O)CC(=O)CCc1ccc(O)c(OC)c1
outcome [13]: inactive
outcome [14]: inactive
outcome [15]: inactive
outcome [16]: inactive
outcome [17]: inactive

CC/C=C\C/C=C\C/C=C\C/C=C\C/C=C\CCCCCC(=O)O
viability change, negative = cytotoxic [13]: -12.7% [at 5 µM]
activity change, negative = cytotoxicity [14]: -18.6% [at 5 µM]
activation [15]: -16.7% [at 5 µM]
activity change, negative = cytotoxic [16]: -0.254% [at 3.42 µM]
activity change, negative = inhibition [17]: -1.31% [at 3.42 µM]

COc1ccc2c(c1)c(CC(=O)N1CCOCC1)c(C)n2C(=O)c1ccc(Cl)cc1
Potency [3]: inactive
Potency [4]: inactive
Potency [5]: 10 µM (active)
Potency [6]: 12.6 µM (active)
Potency [7]: inactive
outcome [8]: inactive
outcome [9]: inactive
activation [10]: 1.25%
outcome [11]: inactive
outcome [12]: inactive

From PubChem BioAssay (NCATS)
